The source of these data is the supplement of paper PMC12067093, “Discovery and optimisation of a covalent ligand for TRIM25 and its application to targeted protein ubiquitination” (Chemical Science, 2025).

About 21,000 targets were measured; listed, in parts, are those with the largest changes and a random draw of the rest.

Compound in this experiment: CC1Cc2ccccc2N1C(=O)C1CCCN(C1)C(=O)CCl (mixture of isomers) [TRIM25 ligand 11 (diastereomer mixture)]
Description: probe-labelled cysteine peptide fold change vs DMSO (competition) (log2 fold change); higher = less target engagement (more negative = stronger competition). The following applies: THP-1, incubation time: 4 h.
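Also: competitive chemoproteomic profiling in live THP-1 cells with an iodoacetamide desthiobiotin (IA-DTB) probe, comparing probe-labelled peptide intensities in compound-treated cells against DMSO-treated controls.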

Sequence of UniProt Q9UBG0 (Q9UBG0 whole entry, looked up): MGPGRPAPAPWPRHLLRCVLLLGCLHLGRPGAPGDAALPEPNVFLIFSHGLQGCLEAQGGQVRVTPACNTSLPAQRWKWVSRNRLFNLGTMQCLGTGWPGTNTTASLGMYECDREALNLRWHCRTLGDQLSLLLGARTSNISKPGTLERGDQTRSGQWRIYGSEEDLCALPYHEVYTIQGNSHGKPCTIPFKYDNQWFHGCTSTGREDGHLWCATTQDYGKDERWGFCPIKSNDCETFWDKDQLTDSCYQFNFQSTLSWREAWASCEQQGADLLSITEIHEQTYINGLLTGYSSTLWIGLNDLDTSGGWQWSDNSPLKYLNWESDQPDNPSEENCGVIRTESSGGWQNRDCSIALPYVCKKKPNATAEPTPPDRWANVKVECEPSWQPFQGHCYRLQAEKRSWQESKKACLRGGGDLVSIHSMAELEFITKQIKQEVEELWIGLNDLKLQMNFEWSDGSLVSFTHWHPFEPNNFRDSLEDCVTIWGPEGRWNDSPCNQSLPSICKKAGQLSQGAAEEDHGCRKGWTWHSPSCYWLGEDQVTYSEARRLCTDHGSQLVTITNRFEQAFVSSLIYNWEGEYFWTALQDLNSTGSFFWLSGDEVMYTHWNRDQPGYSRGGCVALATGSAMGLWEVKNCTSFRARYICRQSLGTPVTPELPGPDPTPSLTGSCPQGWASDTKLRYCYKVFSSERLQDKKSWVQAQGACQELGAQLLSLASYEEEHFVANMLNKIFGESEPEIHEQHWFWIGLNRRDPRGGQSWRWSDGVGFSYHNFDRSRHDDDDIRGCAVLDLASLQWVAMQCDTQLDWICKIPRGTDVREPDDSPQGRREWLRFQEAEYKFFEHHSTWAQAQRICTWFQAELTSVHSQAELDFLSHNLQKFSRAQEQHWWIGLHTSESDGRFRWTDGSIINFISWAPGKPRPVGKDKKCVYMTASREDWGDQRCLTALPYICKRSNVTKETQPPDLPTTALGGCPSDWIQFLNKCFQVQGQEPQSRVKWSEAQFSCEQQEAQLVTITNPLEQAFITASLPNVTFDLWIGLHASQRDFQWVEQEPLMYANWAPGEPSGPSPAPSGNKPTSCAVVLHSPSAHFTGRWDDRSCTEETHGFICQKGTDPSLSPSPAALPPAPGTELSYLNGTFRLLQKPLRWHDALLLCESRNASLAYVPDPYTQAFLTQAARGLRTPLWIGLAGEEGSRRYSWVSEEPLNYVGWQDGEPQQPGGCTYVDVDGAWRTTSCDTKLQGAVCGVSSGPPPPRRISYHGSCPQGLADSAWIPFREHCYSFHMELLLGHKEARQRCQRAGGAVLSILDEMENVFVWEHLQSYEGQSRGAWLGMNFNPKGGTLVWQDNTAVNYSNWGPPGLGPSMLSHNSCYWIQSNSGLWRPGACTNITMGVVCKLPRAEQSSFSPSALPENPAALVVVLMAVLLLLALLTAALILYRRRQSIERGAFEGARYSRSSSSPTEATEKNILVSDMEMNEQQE
Sequence of UniProt Q8IWA4 (Q8IWA4 whole entry): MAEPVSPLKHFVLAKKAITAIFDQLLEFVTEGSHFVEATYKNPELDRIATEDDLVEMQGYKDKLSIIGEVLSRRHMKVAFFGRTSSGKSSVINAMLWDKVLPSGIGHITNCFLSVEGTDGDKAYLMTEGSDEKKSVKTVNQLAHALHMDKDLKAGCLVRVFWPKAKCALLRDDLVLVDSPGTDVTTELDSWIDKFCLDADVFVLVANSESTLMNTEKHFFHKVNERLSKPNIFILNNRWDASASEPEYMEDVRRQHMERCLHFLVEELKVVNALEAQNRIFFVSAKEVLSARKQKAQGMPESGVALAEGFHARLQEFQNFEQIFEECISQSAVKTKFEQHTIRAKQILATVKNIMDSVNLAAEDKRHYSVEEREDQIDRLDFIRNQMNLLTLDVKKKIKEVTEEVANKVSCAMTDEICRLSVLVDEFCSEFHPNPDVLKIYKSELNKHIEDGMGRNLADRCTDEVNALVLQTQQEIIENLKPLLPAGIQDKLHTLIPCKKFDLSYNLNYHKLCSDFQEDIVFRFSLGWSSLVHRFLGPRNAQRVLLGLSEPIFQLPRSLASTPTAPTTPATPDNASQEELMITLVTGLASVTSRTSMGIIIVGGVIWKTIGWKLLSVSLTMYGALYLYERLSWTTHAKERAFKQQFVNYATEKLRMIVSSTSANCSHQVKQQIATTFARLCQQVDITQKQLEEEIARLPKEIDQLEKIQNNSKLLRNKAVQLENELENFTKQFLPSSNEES
Sequence of UniProt Q13615 (Q13615 whole entry, looked up): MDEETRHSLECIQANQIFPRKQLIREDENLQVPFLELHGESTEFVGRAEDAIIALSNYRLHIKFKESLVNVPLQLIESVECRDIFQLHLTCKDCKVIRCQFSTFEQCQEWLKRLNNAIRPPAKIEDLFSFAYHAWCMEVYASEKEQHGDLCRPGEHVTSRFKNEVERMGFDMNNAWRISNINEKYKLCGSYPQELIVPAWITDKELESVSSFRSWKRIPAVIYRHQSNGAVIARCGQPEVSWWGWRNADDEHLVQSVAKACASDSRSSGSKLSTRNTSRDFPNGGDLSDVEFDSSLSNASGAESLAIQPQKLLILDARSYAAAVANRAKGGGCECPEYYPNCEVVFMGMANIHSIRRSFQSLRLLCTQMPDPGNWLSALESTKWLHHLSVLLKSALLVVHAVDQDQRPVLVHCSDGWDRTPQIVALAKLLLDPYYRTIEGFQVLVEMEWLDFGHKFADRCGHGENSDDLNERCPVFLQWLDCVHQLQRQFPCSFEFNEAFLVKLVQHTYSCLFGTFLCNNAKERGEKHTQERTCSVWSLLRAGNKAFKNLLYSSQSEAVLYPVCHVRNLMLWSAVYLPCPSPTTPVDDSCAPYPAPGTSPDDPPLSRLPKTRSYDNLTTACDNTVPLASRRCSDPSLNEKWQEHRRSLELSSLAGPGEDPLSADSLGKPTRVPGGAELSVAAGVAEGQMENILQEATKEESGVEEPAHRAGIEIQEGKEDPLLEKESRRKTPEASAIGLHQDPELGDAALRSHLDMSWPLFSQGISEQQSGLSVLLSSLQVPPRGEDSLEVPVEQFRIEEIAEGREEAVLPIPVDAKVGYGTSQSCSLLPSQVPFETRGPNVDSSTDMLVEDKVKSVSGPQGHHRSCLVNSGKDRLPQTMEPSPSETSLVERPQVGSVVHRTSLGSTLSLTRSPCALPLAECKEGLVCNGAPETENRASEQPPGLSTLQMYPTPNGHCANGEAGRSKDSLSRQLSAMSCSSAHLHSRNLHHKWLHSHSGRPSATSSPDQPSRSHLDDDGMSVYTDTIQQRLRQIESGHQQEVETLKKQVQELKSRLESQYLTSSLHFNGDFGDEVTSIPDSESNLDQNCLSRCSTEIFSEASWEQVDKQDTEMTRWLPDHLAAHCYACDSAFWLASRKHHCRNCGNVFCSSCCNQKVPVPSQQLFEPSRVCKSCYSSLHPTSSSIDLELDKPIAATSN
Sequence of UniProt P49321 (P49321 whole entry, looked up): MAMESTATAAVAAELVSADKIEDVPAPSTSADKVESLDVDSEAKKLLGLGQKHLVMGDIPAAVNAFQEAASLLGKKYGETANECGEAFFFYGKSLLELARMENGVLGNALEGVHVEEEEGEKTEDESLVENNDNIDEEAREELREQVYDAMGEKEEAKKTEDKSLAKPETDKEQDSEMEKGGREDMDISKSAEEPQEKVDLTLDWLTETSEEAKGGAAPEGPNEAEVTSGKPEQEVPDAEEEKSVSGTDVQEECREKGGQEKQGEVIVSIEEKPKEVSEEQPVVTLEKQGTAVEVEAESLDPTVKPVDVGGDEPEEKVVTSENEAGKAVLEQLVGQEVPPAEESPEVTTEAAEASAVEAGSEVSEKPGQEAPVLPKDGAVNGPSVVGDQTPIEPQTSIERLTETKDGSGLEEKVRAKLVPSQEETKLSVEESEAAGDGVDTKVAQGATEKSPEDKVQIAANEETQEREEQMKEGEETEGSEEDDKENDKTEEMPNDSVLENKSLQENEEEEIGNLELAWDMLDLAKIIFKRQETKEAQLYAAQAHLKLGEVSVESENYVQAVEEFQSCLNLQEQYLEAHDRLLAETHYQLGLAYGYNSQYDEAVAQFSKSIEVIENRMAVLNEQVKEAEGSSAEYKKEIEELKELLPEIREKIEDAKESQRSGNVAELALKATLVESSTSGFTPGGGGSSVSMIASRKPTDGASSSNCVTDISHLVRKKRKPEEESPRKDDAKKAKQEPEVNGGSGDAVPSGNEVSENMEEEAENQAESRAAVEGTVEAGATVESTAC
Sequence of UniProt Q9P2G4 (Q9P2G4 whole entry, looked up): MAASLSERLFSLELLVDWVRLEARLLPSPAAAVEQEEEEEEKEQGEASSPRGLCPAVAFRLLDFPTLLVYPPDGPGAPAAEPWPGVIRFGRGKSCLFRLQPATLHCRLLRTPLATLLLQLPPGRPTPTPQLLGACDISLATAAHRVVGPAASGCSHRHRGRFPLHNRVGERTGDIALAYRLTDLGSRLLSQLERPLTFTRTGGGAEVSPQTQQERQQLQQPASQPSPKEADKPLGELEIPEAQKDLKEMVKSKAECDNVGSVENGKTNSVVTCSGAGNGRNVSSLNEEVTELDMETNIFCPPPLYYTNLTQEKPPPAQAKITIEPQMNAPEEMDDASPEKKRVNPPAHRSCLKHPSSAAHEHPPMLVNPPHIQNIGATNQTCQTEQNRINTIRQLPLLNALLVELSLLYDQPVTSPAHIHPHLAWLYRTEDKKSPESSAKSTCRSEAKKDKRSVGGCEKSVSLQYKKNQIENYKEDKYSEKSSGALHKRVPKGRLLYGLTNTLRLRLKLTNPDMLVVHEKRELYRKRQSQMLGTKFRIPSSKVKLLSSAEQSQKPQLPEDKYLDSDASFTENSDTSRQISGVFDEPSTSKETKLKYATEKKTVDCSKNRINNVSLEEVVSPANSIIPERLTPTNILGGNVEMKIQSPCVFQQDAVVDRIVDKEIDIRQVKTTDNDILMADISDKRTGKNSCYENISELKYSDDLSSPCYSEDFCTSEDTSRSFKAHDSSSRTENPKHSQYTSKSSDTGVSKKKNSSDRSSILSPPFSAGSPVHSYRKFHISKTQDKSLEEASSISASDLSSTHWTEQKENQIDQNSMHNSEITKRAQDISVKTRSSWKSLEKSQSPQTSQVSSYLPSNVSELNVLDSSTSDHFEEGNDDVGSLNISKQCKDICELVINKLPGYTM

Turning to “MTMR1_Q13613_438_TSVVVHCSDGWDR (UniProt Q13613)”, the “probe-labelled cysteine peptide fold change” value reads like this: (10 µM) 0.559; (50 µM) -0.0364.

Consider “MTMR3_Q13615_188_LCGSYPQELIVPAWITDK (UniProt Q13615)”, for which the “probe-labelled cysteine peptide fold change” value is 0.105 (10 µM) and 0.265 (50 µM).

In the case of “MAP10_Q9P2G4_605_TVDCSK (UniProt Q9P2G4)”, the “probe-labelled cysteine peptide fold change” value (10 µM) is -0.174 and the “probe-labelled cysteine peptide fold change” value (50 µM) is -0.0642.

For “MRC2_Q9UBG0_213_EDGHLWCATTQDYGKDER (UniProt Q9UBG0)”, the “probe-labelled cysteine peptide fold change” value reads like this: (10 µM) -0.0873; (50 µM) -0.0151.

Turning to “NASP_P49321_568_LGEVSVESENYVQAVEEFQSCLNLQEQYLEAHDR (UniProt P49321)”, the “probe-labelled cysteine peptide fold change” value is -0.127 (10 µM) and 0.217 (50 µM).

Regarding “MFN1_Q8IWA4_513_LCSDFQEDIVFR (UniProt Q8IWA4)”, the “probe-labelled cysteine peptide fold change” value (10 µM) came to 0.257 and the “probe-labelled cysteine peptide fold change” value (50 µM) came out at 0.355.
